Screens from PubChem BioAssay.
USP1 inh = USP1/UAF1 (human) deubiquitinase inhibition; actives 0.23% (n = 390,000); Potency, µM (doses to about 57.1 µM), without a hit: at the top dose activity change, negative = inhibition, hits mostly inhibitors; recombinant USP1/UAF1, Ub-Rhodamine cleavage fluorescence; O94782; note: potency is the fitted concentration of half-maximal effect; % is set by controls: 0 for no effect and ±100 for the full control effect; nearly all actives have a fitted effect of over 60% in size
Target sequence (O94782 whole entry, looked up): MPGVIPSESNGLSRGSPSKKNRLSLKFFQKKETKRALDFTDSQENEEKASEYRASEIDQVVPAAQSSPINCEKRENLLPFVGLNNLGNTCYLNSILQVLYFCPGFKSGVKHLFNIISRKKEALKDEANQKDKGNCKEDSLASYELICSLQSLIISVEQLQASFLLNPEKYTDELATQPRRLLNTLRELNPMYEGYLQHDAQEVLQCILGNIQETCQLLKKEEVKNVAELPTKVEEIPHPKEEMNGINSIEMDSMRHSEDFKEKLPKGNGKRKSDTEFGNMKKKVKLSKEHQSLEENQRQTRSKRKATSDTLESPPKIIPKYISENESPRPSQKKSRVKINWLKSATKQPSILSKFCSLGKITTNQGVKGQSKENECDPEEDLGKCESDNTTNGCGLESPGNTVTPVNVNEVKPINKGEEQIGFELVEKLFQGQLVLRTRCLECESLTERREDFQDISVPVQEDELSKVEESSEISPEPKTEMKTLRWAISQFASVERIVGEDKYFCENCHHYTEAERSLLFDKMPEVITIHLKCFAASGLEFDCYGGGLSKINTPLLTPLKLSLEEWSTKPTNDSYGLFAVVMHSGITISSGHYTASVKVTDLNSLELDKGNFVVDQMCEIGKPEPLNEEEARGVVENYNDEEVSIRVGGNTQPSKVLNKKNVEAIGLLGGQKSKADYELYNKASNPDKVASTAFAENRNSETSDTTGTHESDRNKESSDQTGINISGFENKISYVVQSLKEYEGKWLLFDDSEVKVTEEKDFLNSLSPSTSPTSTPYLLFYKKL
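USP1/UAF1 complex at 1 nM was preincubated with compound for 15 min at room temperature, then Ub-Rho substrate (150nM final) was added. Fluorescence (480/540 nm) was read kinetically, 6 reads every 60 seconds.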
IL1B secr inh = blocks inflammasome-driven IL-1 beta release. THP-1 LPS/ATP IL-1B secretion, AlphaLISA, 16 h; stronger effect = lower value. activity change, % at 57.5 µM. actives 4.7% (n = 360,000). AID 743279; in the data active = activity change below about -50%; inconclusive = mostly about -30% to -49%; note: % is set by controls: 0 for no effect and ±100 for the full control effect
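Secreted IL-1B measured by AlphaLISA bead assay after 16 h compound exposure of THP-1 cells; compounds (final up to 57.5 uM) added 1 h before LPS (250 ng/mL) and ATP (1.25 mM) stimulation; lower signal means less secretion.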
ATXN viability = cell viability loss in ATXN counter-screen; S2 cells (HEK-293 line with an ATXN2-luciferase reporter) viability, CellTiter-Fluor protease fluorescence, 24 h; Potency, µM (titrated, usually from 56.7 µM), usual class: cytotoxic; actives 0.49% (n = 400,000); note: potency is the fitted concentration of half-maximal effect; nearly all actives have a fitted effect of over 40% in size
ATXN2 expr inh = ATXN2 expression inhibition; HEK-293 ATXN2-luciferase reporter, luminescence, 24 h; Potency, µM (series often up to 57 µM), for inactives: top-dose activity change, negative = inhibition, usual class: inhibitors; actives 0.72% (n = 360,000); AID 1745845; note: potency is the fitted concentration of half-maximal effect; % is set by controls: 0 for no effect and ±100 for the full control effect; nearly all actives have a fitted effect of over 55% in size
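qHTS (up to 57 uM final) was run with 24 h compound exposure of reporter cells at 37 °C. Each well was multiplexed: SteadyGlo luminescence measured ATXN2-luciferase expression after a fluorogenic Gly-Phe-AFC viability readout (25 uM final).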
USP2a block = blocks human ubiquitin-specific protease USP2a | O75604 | USP2 core, Ub-CHOP2 coupled fluorogenic reporter, 485/531 | AID 463254 | actives 0.01% (n = 330,000) | Potency, µM (titrated, usually from 38.3 µM), for the others: at the top dose activity change, negative = inhibition, actives largely listed as inhibitors;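 note: potency is the fitted concentration of half-maximal effect; plate controls were DMSO wells for no effect and full inhibition by NEM control for full effect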
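USP2 core (10nM final) preincubated 30min RT with compound in 20mM Tris-HCl pH 8.0, 2mM CaCl2, 2mM beta-mercaptoethanol, 0.05% CHAPS; 25nM Ub-CHOP2 plus 25nM reporter substrate added, fluorescence (Ex485/Em531) read after 60min.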
Active calls of the source: *; i = inactive; ? = inconclusive; . = no result shown; ! = not confirmed by another sample; [ ] = another dose, or the depositor's remark. Compounds with a hit are over-represented: about 4.8% of the library has one in this group of screens. Unless noted, calls come from the whole dose curve; as a rule, active = well fitted curve in the direction sought with a large enough effect; inconclusive = small, poorly fitted or top-dose-only effect, or another doubt; inactive = no such curve, though single readings can be large; an effect the other way counts as inactive or inconclusive.

SMILES	USP1 inh	IL1B secr inh	ATXN viability	ATXN2 expr inh	USP2a block
Oc1ccc(NCc2ccccc2OCc2ccccc2)cc1	?	-73.6*	.	?	3.1%
Cc1[nH]n(-c2ncc(-c3ccccc3)s2)c(=O)c1C(c1ccc(Cl)cc1)C(C#N)C#N (centres undefined)	?	-63.6*	?	-4.1%	-0.6%
CC(=O)Nc1cc(-c2cccc(C(=O)NCCN(C)C)c2)cn2c(-c3cccc(C(F)(F)F)c3)cnc12	.	0.0	31.6µM*	-2.6%	.
CN(C)c1ccc(CN(C(=O)COc2ccccc2)C2CCS(=O)(=O)C2)cc1 (centres undefined)	-11.5%	-17.0	i	3.3%	1.6%
Cc1cnc(C)c(Nc2nc(C(N)Cc3ccc(F)cc3)cs2)n1 (centres undefined)	.	-20.1	?	?	.
COc1ccc(Br)cc1CSC(=N)N	-14.5%	-88.0*	i	-25.5%	1.1%
CN(C)CCCN(C(=O)c1ccc(S(=O)(=O)N2CCCCCC2)cc1)c1nc2c(F)cc(F)cc2s1	-21.8%	-85.8*	i	-6.3%	-1.0%
Cc1ccc(NC(=S)Nc2cccc3cnccc23)cc1C	?	-78.4*	i	-23.4%	-1.9%
Cc1cc(=O)oc2c1ccc1oc(/C(=N/O)c3ccccc3)c(C)c12	-8.5%	-74.1*	i	?	-5.1%
Cc1ccc(NC(=O)CN(c2ccc(Cl)cc2)S(=O)(=O)c2cc([N+](=O)[O-])ccc2Cl)c(C)c1	-18.2%	-79.4*	i	?	-0.3%
N#Cc1c(O)c2c(-c3ccc(-c4ccccc4O)cc3)csc2[nH]c1=O	.	.	.	-9.0%	.
O=C(C[n+]1ccc2ccccc2c1)Nc1cc(C(F)(F)F)ccc1Cl	-1.5%	-58.4*	i	-7.1%	-2.1%
Fc1ccc(-[n+]2nc(Nc3ccccc3)sc2-c2c(Cl)cccc2Cl)cc1	-30.1%	-93.6*	.	?	1.3%
C=CCn1c(SCC(=O)NCC2CCCO2)nnc1-c1ccncc1 (centres undefined)	3.1%	0.0	i	-13.2%	2.6%
COC(=O)C1=CN(c2ccc(F)cc2)C(N)=C(C#N)C1c1ccc(-c2ccccc2)cc1 (centres undefined)	.	-17.9	.	.	.
Cc1nc(N2CCCC2)c2c(C(=O)N3CCN(c4cccc(C)c4C)CC3)c(C)oc2n1	-23.5%	.	.	.	.
CN(C)CCCN1c2ccc3ccccc3c2Sc2cccc(Cl)c21	-6.9%	-96.4*	.	?	.
COc1ccc(Cc2nnc(N/N=C/c3ccc(O)cc3)[nH]c2=O)cc1OC	-11.3%	-130.1*	?	1.58µM*	1.7%
O=C(NC(NC(=S)Nc1ccc(Cl)cc1Cl)C(Cl)(Cl)Cl)c1cccc([N+](=O)[O-])c1 (centres undefined)	-19.9%	-101.8*	?	?	-4.9%
COc1ccc(N2CCN(c3ccnc4cc(Cl)ccc34)CC2)cc1	-24.8%	-56.2*	i	?	1.2%
O=C1NC[C@H](Cc2ccccc2)N(C[C@@H]2CCCN2C[C@H](Cc2ccccc2)N2C[C@H](Cc3ccc(O)cc3)N(CCc3ccccc3)C(=O)C2=O)C1=O	.	-60.3*	i	-22.7%	.
COc1ccc(CC(=O)N2CCN=C2SCc2ccc([N+](=O)[O-])cc2)cc1	-12.9%	.	?	-8.5%[11.3 µM]	0.2%
CCN(CC1CCCN(CCc2cccc(OC)c2)C1)C(=O)c1ccoc1 (centres undefined)	-12.5%	7.7	i	-9.9%	6.0%
NC(Cc1ccccc1)c1csc(Nc2nccc(C(F)(F)F)n2)n1 (centres undefined)	.	-12.2	i	?	.
N#Cc1nc(-c2ccco2)oc1N1CCN(c2cccc(Cl)c2)CC1	-30.8%	-61.9*	i	-20.5%	0.8%
SMILES	USP1 inh	IL1B secr inh	ATXN viability	ATXN2 expr inh	USP2a block
COc1ccc(/C=C\C(=O)c2c(O)ccc3c(C)cc(=O)oc23)cc1OC	-10.8%	-69.8*	i	-1.5%	-1.5%
Cc1ccc2nc(NCc3ccco3)c(C=NCc3ccco3)c(=O)n2c1	-6.4%	-13.4	i	7.5%	6.7%
CCCCn1c(N)c(N(CC(C)C)C(=O)CSCc2ccc(Cl)c(Cl)c2)c(=O)[nH]c1=O	-4.5%	-56.3*	i	-11.1%	0.7%
Cc1cc(Br)ccc1NC(=O)c1sc2ncnc(N3CCN(c4ccccn4)CC3)c2c1C	-11.3%	-77.0*	i	-27.7%	1.3%
COc1cc(C(=O)OCCCN2CCOCC2)ccc1O	-8.2%	8.6	i	-13.2%[11.3 µM]	1.2%
CCCc1c(C(=O)N/N=C/c2cccc3ccccc23)nnn1-c1nonc1N	-22.4%	2.1	i	-25.1%	1.2%
O=[N+]([O-])c1cnc(Sc2ccncn2)c([N+](=O)[O-])c1	-20.5%	?	?	.	.
CCN(C)C1CN(Cc2cn(Cc3cc(C)cc(C)c3)nn2)S(=O)(=O)C1 (centres undefined)	.	-52.0*	i	18.6%	.
CC(C)C[C@H]1CN(CCCC[C@H]2CNC(=O)C(=O)N2CCc2ccccc2)C(=O)C(=O)N1Cc1ccccc1	.	-17.6	i	-3.3%	.
CCC(C)NCCC(=O)Nc1ccc(Cl)c(S(=O)(=O)Nc2ccc(Cl)cc2)c1 (centres undefined)	-14.3%	-51.0*	i	-17.4%	6.4%
CNS(=O)(=O)/C=C/c1ccccc1	-6.3%	-12.4	i	-9.5%	-1.0%
C#C[C@@]1(O)CC[C@@H]2[C@@H]3CCC4=CC(=O)CC[C@@H]4[C@H]3CC[C@]21CC	.	.	i	.	.
O=C(NCc1ccccc1Cl)c1ccc(CSc2nc3ccncc3[nH]2)cc1	-8.6%	-75.8*	i	-0.4%	0.1%
CN(C)CCCN1c2ccccc2Sc2ccc3ccccc3c21	-4.8%	-101.9*	i	-5.5%	.
CCCCCCC(=O)N(O)C1CC(=O)N(c2ccc(Cl)cc2)C1=O (centres undefined)	-9.8%	-50.8*	i	-5.3%	1.7%
Oc1c(Cl)cc(Cl)cc1CNc1nc2ccccc2[nH]1	-21.6%	-84.1*	?	1.4%	-1.7%
CC(C)NC(=O)[C@@H]1C[C@@H](Sc2nc3ccccc3[nH]2)CN1C1Cc2ccccc2C1	.	.	i	.	.
Cc1cc(=O)n2c3ccccc3n(CC(O)CN3CCCC3)c2c1C#N (centres undefined)	14.3%	-65.1*	?	-19.3%	-4.6%
CC1CCCCN1C(=O)CN1C(=O)c2ccccc2S1(=O)=O (centres undefined)	-8.5%	5.1	i	66.2%	1.6%
Cc1ccc(-n2nc(C)c(NC(=O)CCl)c2C)cc1C	-19.6%	-104.2*	.	?	1.8%
Cc1ccc(NC(=O)Cn2cc(C(=O)C3CC3)c3ccccc32)cc1C	-3.4%	.	i	-15.5%	.
CCOC(=O)c1ccc(NC(=S)N(CCCN(CC)CC)Cc2ccco2)cc1	-11.3%	-55.4*	i	-6.7%	2.0%
CCCCN(CCCC)CC(O)c1cc(Cl)cc2c1-c1ccc(Cl)cc1/C2=C/c1ccc(Cl)cc1 (centres undefined)	.	.	?	25.1µM*	.
O=C(NCC1CCCCC1)c1cc2ccccc2cc1O	-11.5%	-87.9*	i	-17.9%	-4.6%
CCN(C(=O)Cn1cnc2c1c(=O)n(C)c(=O)n2C)C1CCCCC1	1.1%	-9.7	i	-8.3%	2.9%
